The values that follow come from PubChem BioAssay (NCI).

Values joined by “and” are separate entries in the source; they are usually repeats but may differ in a detail not shown here. Equal values may be shown once. This is part of a sample that, as a whole, favours compounds with a hit. Of some 79,000 tested, about 15% had one in any assay. A number with no mark means an inactive call. Active and inactive are the calls of the source. No stated cut-off is given here; in the data, active means growth inhibition above about 70%; inactive means the rest.

Test [1] is described as follows: NCI Yeast Anticancer Drug Screen. Data for the rad50 strain (AID 155).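 Further: 0% = growth of vehicle-only cultures of the same strain.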 The settings on record: S. cerevisiae rad50 strain growth inhibition, stronger effect = higher value. An outline of the steps: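 Readout: growth inhibition relative to vehicle-treated cultures. Compound exposure was carried out in a genetically defined yeast strain deficient in DNA damage repair.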
Test [2] is described as follows: NCI Yeast Anticancer Drug Screen. Data for the mec2-1 strain (AID 157). The settings on record: S. cerevisiae mec2-1 strain, stronger effect = higher value. An outline of the steps: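 Using mec2-1 yeast: add compound, measure growth, express inhibition versus vehicle-treated cultures.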
Test [3] can be described thus: NCI Yeast Anticancer Drug Screen. Data for the sgs1 mgt1 strain (AID 161).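 Further: 0% = growth of cultures given vehicle only.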 The settings on record: S. cerevisiae sgs1 mgt1 strain, stronger effect = higher value. An outline of the steps: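 Growth of a repair-deficient yeast mutant was monitored after compound treatment and expressed as inhibition relative to vehicle-treated cultures.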
Test [4] in a line: NCI Yeast Anticancer Drug Screen. Data for the cln2 rad14 strain (AID 165).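 Further: 0% = growth equal to vehicle treated cultures.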 The conditions noted are these: S. cerevisiae cln2 rad14 strain, stronger effect = higher value. Summed up:
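Yeast strain cln2 rad14, bearing defects in cell cycle control and DNA repair, serves as the test system; values reflect growth inhibition compared with vehicle.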

Test [5] in a line: NCI Yeast Anticancer Drug Screen. Data for the bub3 strain (AID 167). The conditions noted are these: S. cerevisiae bub3 mutant strain, stronger effect = higher value. Summed up: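 Readout: yeast growth inhibition, expressed relative to vehicle-only wells. The test organism is a mutant strain from a panel with lesions in DNA repair or checkpoint genes.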
A short description of test [6]: NCI Yeast Anticancer Drug Screen. Data for the mlh1 rad18 strain (AID 175). The settings on record: S. cerevisiae mlh1 rad18 strain growth inhibition, stronger effect = higher value. Summed up: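 Steps: expose repair-defective yeast to compound; measure growth; express inhibition against vehicle-treated controls.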
The mark [7] stands for this setting: at 5.0 µM (retest, dose inferred, filed as 0.5).
[8] abbreviates: at 50.0 µM (retest, dose inferred, filed as 5.0).

For `CSc1ccccc1C(=O)O`, the growth inhibition in test [1] (at 50.0 µM) was -0.25% and -1.5% and -11%; in test [2] (at 50.0 µM) it was -1.9% and -7.55% and 25.9%; in test [3] (at 50.0 µM) it was -10.4% and -1.2% and 31.2%; in test [4] (at 50.0 µM), -32.9% and -15.8% and 17.3%; in test [5] (at 50.0 µM), -30.5% and -6.5% and -34%; in test [6] (at 50.0 µM), -7.45% and -1.95% and -8.9%.

On to `CC(=O)OCC1OC(c2cccc3c2c2ccccc2n3S(=O)(=O)c2ccccc2)C(O)C1O` (centres undefined), for which the growth inhibition in test [2] (setting [7]) was 1%; in test [2] (setting [8]) it was 97% (active); in test [2] (at 50.0 µM) it was -0.7%; in test [3] (setting [7]), -1%; in test [3] (setting [8]), 97% (active); in test [3] (at 50.0 µM), 7.15%. Moreover, the growth inhibition in test [4] (setting [7]) is 2%; in test [4] (setting [8]) it was 98% (active); in test [4] (at 50.0 µM) it was 1.25%; in test [5] (setting [7]), 0%; in test [5] (setting [8]) it was 98% (active); in test [5] (at 50.0 µM), 7.8%. For the same compound, the growth inhibition in test [6] (setting [7]) was 1%; in test [6] (setting [8]) it was 98% (active); in test [6] (at 50.0 µM), 37.9%.

For `O=C(O)/C(=C/c1ccccc1)c1ccc2ccccc2c1Br`, the growth inhibition in test [1] (setting [7]) was 11%; in test [1] (setting [8]), 99% (active); in test [1] (at 50.0 µM) it was 99.6% (active); in test [2] (setting [7]) it was 1%; in test [2] (setting [8]) it was 100% (active); in test [2] (at 50.0 µM) it was 99.7% (active). Further, the growth inhibition in test [3] (setting [7]) was 7%; in test [3] (setting [8]), 100% (active); in test [3] (at 50.0 µM) it was 99.7% (active); in test [4] (setting [7]) it was -18%; in test [4] (setting [8]), 99% (active); in test [4] (at 50.0 µM), 99.2% (active). Moreover, the figures for the growth inhibition in test [6] (setting [7]), in test [6] (setting [8]) and in test [6] (at 50.0 µM) were 33%, 99% (active) and 99.7% (active), respectively.

On to `CCCCCCCCCCCC[N+](C)(C)C` (tested in a mixture with another compound), for which the growth inhibition in test [1] (setting [7]) was -7%; in test [1] (setting [8]), 99% (active); in test [1] (at 50.0 µM), 67.9%; in test [3] (setting [7]), -4%; in test [3] (setting [8]), 98% (active); in test [3] (at 50.0 µM), 49.2%. Moreover, the growth inhibition in test [4] (setting [7]) is 5%; in test [4] (setting [8]), 98% (active); in test [4] (at 50.0 µM), 10.6%; in test [5] (setting [7]), 20%; in test [5] (setting [8]), 99% (active); in test [5] (at 50.0 µM) it was 88.5% (active). Further, the growth inhibition is 0% in test [6] (setting [7]), 98% (active) in test [6] (setting [8]) and 64% in test [6] (at 50.0 µM).

Regarding `CC(=O)OC1COC(SC(=N)N)C(OC(C)=O)C1OC(C)=O` (centres undefined), the growth inhibition in test [1] (at 50.0 µM) was 41.4% and 24.4% and 20%; in test [2] (at 50.0 µM), 15.8% and 17.9% and -1.25%; in test [3] (at 50.0 µM) it was 27.9% and 22.1% and 24.4%; in test [4] (at 50.0 µM), 19.6% and -30.5% and -41.8%; in test [5] (at 50.0 µM), 1.65% and 6.55% and -1.75%; in test [6] (at 50.0 µM), 22.6% and 29.1% and 4.55%.

As to `CN(C)CC1CCc2c(ccc3ccccc23)C1=O` (centres undefined), the growth inhibition in test [1] (setting [7]) was 8%; in test [1] (setting [8]), 68%; in test [1] (at 50.0 µM) it was 69%; in test [2] (setting [7]), -16%; in test [2] (setting [8]) it was 28%; in test [2] (at 50.0 µM), 66.8%. Moreover, the growth inhibition in test [3] (setting [7]) is 29%; in test [3] (setting [8]), 76% (active); in test [3] (at 50.0 µM), 71.1% (active); in test [4] (setting [7]) it was 12%; in test [4] (setting [8]) it was 46%; in test [4] (at 50.0 µM) it was 39.7%. The values for the growth inhibition in test [6] (setting [7]), in test [6] (setting [8]) and in test [6] (at 50.0 µM) were 40%, 78% (active) and 53.8%, respectively.

Take `CCN1C2=NC(=O)N(C)C(=O)C2(Cl)C(C(SC)S(=O)(=O)c2ccc(C)cc2)c2ccccc21` (centres undefined): the growth inhibition in test [2] (setting [7]) was 7%; in test [2] (setting [8]), 7%; in test [2] (at 50.0 µM), 86.3% (active); in test [3] (setting [7]), 15%; in test [3] (setting [8]), 15%; in test [3] (at 50.0 µM), 81.7% (active). Also, the growth inhibition is 18% in test [4] (setting [7]); 18% in test [4] (setting [8]); 90% (active) in test [4] (at 50.0 µM); 1% in test [5] (setting [7]); 1% in test [5] (setting [8]); 89.5% (active) in test [5] (at 50.0 µM). Moreover, the growth inhibition in test [6] (setting [7]) is 2%; in test [6] (setting [8]) it was 2%; in test [6] (at 50.0 µM) it was 84.7% (active).

Turning to `C=CCc1cc(C(=O)OCC)cc(OC)c1O`, the growth inhibition in test [2] (setting [7]) was 22%; in test [2] (setting [8]) it was 98% (active); in test [2] (at 50.0 µM), -1.1%; in test [3] (setting [7]), 34%; in test [3] (setting [8]), 91% (active); in test [3] (at 50.0 µM) it was 3.9%. The growth inhibition in test [4] (setting [7]) is 20%; in test [4] (setting [8]), 95% (active); in test [4] (at 50.0 µM), -23.4%; in test [5] (setting [7]), 19%; in test [5] (setting [8]), 95% (active); in test [5] (at 50.0 µM) it was 74% (active). Further, the growth inhibition in test [6] (setting [7]) is 44%; in test [6] (setting [8]) it was 97% (active); in test [6] (at 50.0 µM), -0.35%.

On to `CCOc1ccccc1C(=O)Nc1cc(C)nn1-c1ccccc1`, for which the growth inhibition was 5% in test [1] (setting [7]); 4% in test [1] (setting [8]); 29.4% in test [1] (at 50.0 µM); 7% in test [3] (setting [7]); 6% in test [3] (setting [8]); 99.4% (active) in test [3] (at 50.0 µM). For the same compound, the growth inhibition is 0% in test [4] (setting [7]); -1% in test [4] (setting [8]); 98.8% (active) in test [4] (at 50.0 µM); -1% in test [5] (setting [7]); -3% in test [5] (setting [8]); 99.3% (active) in test [5] (at 50.0 µM). In addition, the results for the growth inhibition in test [6] (setting [7]), in test [6] (setting [8]) and in test [6] (at 50.0 µM) were -1%, 0% and 99.5% (active), respectively.

Regarding `NC(=O)c1ccccc1C(=O)O`, the growth inhibition in test [2] (setting [7]) is -5%; in test [2] (setting [8]) it was -2%; in test [2] (at 50.0 µM), 1.85%; in test [3] (setting [7]), 0%; in test [3] (setting [8]) it was 2%; in test [3] (at 50.0 µM), -36.1%. Moreover, the growth inhibition in test [4] (setting [7]) was 2%; in test [4] (setting [8]), 1%; in test [4] (at 50.0 µM), 36.9%; in test [5] (setting [7]) it was 2%; in test [5] (setting [8]), 9%; in test [5] (at 50.0 µM), 0.6%. Also, the values for the growth inhibition in test [6] (setting [7]), in test [6] (setting [8]) and in test [6] (at 50.0 µM) were -5%, 5% and 5.9%, respectively.

For `CCN(CC)CC(O)c1ccnc2c(O)cccc12` (centres undefined), the growth inhibition in test [1] (setting [7]) is 3%; in test [1] (setting [8]) it was 40%; in test [1] (at 50.0 µM), 80.2% (active); in test [2] (setting [7]), 4%; in test [2] (setting [8]) it was 40%; in test [2] (at 50.0 µM), 20.6%. Also, the growth inhibition in test [3] (setting [7]) was -2%; in test [3] (setting [8]) it was 33%; in test [3] (at 50.0 µM) it was 71.7% (active); in test [4] (setting [8]), 32%; in test [4] (at 50.0 µM), 11.9%; in test [5] (setting [7]), -6%. In addition, the growth inhibition in test [5] (setting [8]) is 42%; in test [5] (at 50.0 µM), 0.1%; in test [6] (setting [7]), 1%; in test [6] (setting [8]), 20%; in test [6] (at 50.0 µM), 51.9%.

In the case of `CC/C(=N\O)c1ccc2cc(Br)c3ccccc3c2c1`, the growth inhibition in test [1] (setting [7]) is 5%; in test [1] (setting [8]), 89% (active); in test [1] (at 50.0 µM) it was 98.7% (active); in test [3] (setting [7]), 10%; in test [3] (setting [8]), 88% (active); in test [3] (at 50.0 µM) it was 98.7% (active). Moreover, the growth inhibition in test [4] (setting [7]) was -10%; in test [4] (setting [8]) it was 84% (active); in test [4] (at 50.0 µM), 96.8% (active); in test [5] (setting [7]), -4%; in test [5] (setting [8]), 87% (active); in test [5] (at 50.0 µM) it was 98.8% (active). The growth inhibition in test [6] (setting [7]) was 5%; in test [6] (setting [8]), 88% (active); in test [6] (at 50.0 µM) it was 98.6% (active).

Regarding `Nc1ccc(O)c2c1C(=O)c1ccccc1C2O` (centres undefined), the growth inhibition in test [1] (setting [7]) is -9%; in test [1] (setting [8]), 96% (active); in test [1] (at 50.0 µM) it was 94.8% (active); in test [3] (setting [7]), 32%; in test [3] (setting [8]), 97% (active); in test [3] (at 50.0 µM), 83.8% (active). For the same compound, the growth inhibition in test [4] (setting [7]) was -10%; in test [4] (setting [8]) it was 78% (active); in test [4] (at 50.0 µM), 54.8%; in test [5] (setting [7]) it was 19%; in test [5] (setting [8]), 96% (active); in test [5] (at 50.0 µM), 81.5% (active). In addition, the growth inhibition in test [6] (setting [7]) was 28%; in test [6] (setting [8]), 98% (active); in test [6] (at 50.0 µM) it was 94.5% (active).
